Consider 29 compounds from PubChem BioAssay.

Unmarked numbers belong to inactive results. The rule behind the calls is not given here.

A short description of one experiment: blockers of DNA damage checkpoint Chk1 activation – imaging, HeLa, hydroxyurea, phospho-Chk1 antibody, percent positive cells, primary screen (AID 1186). As to conditions: hydroxyurea-induced phospho-Chk1 immunofluorescence imaging, higher = more signal.
Turning to `CC(C)c1nc2cc(Br)ccc2c(=O)o1`, the z-score is -0.0165.
On the same count and under the same terms, the value for `CCOC(=O)C1=CCC(c2cc3ccccc3[nH]2)N(CCN2CC(C(=O)OCC)=CCC2c2cc3ccccc3[nH]2)C1` (centres undefined) was -0.852; that for `O=C(NC1CC1)[C@@H]1c2ccccc2C(=O)N(CC23CC4CC(CC(C4)C2)C3)[C@H]1c1ccc(CO)cc1` was -0.0001.
Same read-out and setting: as for `N#Cc1ccc(NN2C(C(O)C3CC=CCC3)C=CC3C(=O)N(c4ccccc4)C(=O)C32)cc1` (centres undefined), the figure is 0.123; as for `O=C(NCC(O)CO)C1N=C(c2ccc(OCCCO)cc2)N(c2ccccc2)O1` (centres undefined), -0.195; as for `CCCC[C@H]1OB(O)C[C@H]2C1=C(COc1ccccc1)C[C@H]1C(=O)C=CC(=O)[C@H]12`, -0.177.
Still for that read-out and setting: as for `COCCn1c(C(=O)N(C)C)cc2c1C[C@H]1CN(C(=O)c3ccccc3)[C@@](Cc3ccc(OC)cc3)(C(=O)OC)[C@@H]21`, the figure is 0.688.

The next experiment is described as follows: blockers of DNA damage checkpoint Chk1 activation – imaging, HeLa, hydroxyurea, phospho-Chk1 nuclear intensity, primary screen (AID 1187). Note: test concentration not given here. As to conditions: hydroxyurea-induced phospho-Chk1 immunofluorescence imaging, higher = more signal.
`CC(C)(C)N1CC=CC23O[C@@H]4/C=C\CCCOC(=O)C4[C@H]2C(=O)N(CCCCCO)[C@@H]3C1=O` (some centres undefined): the z-score is 0.144.
In the case of `COCCCNC(=O)[C@@]1(CCS(=O)(=O)c2ccccc2)COC(c2ccc(OCCCO)cc2)=N1`, the z-score is 0.103.
With `O=C1NC(=O)C2C1C=CC(C(O)c1ccc(B(O)O)cc1)N2Nc1ccc(Cl)cc1Cl` (centres undefined), the z-score is 0.367.
The same measure, in the same setting: the value for `CCOc1cc(C(O)C2C=CC3C(=O)N(c4ccccc4)C(=O)C3N2Nc2ccccc2F)ccc1O` (centres undefined) was -0.304; that for `O=C1OCCC=C[C@H]2OC34C=CCN(c5ccc6ccccc6c5)C(=O)[C@H]3N(CCO)C(=O)[C@@H]4C12` (some centres undefined) was 0.163; that for `CN(C)CCCNC(=O)[C@@]1(Cc2ccccc2I)c2ccccc2C(=O)N(C2CCCCC2)[C@H]1c1ccc(CO)cc1` was -0.621.
On to `COc1ccc(C#Cc2ccc3c(c2)[C@]2(C(=O)N3)[C@H](C(=O)O)[C@H]3C(=O)O[C@H](c4ccccc4)[C@H](c4ccccc4)N3[C@@H]2c2ccccc2OCCO)cc1`, for which the z-score is 0.175.
On the same count and under the same terms, the value for `COCCOC(=O)N1C(=O)[C@@]2(c3cc(C#CC4(O)CCCCCC4)ccc31)[C@H](c1ccc(O)cc1)N1[C@H](c3ccccc3)[C@H](c3ccccc3)OC(=O)[C@H]1[C@@H]2C(=O)N1CCCCCCC1` was 0.244.
The same measure, in the same setting: as for `[N-]=[N+]=Nc1ccccc1[C@@H]1OC(c2ccc(OCCCO)cc2)=N[C@]1(Cc1ccccc1)C(=O)NCCN1CCOCC1`, the figure is -0.456.
Still for that read-out and setting: as for `CCCCC(O)C1C=CC2C(=O)N(c3ccccc3)C(=O)C2N1Nc1ccccc1` (centres undefined), the figure is 0.283; as for `CC=CC(O)C1C=CC2C(=O)NC(=O)C2N1Nc1ccc(Cl)cc1Cl` (centres undefined), 1.22.
Take `COC(=O)[C@H](Cc1ccccc1)N1CC2=CCCC=C[C@@H]2[C@H]1[C@H](O)Cc1ccccc1`: the z-score was -0.685.
Consider `Cc1ccc(S[C@]2(C(=O)NC(C)C)CC(=O)N(C3CCCCC3)[C@@H]2c2ccc(CO)cc2I)cc1`, for which the z-score is 0.202.
On the same count and under the same terms, the value for `CCCNC(=O)[C@@]1(c2ccc([N+](=O)[O-])cc2)CC(=O)N(C(C)C)[C@@H]1c1ccc(CO)cc1` was -0.105; that for `COC(=O)[C@@]1(Cc2ccc(OC)cc2)[C@H]2c3cc(C(=O)N(C)C)[nH]c3C[C@H]2CN1C(=O)c1ccccc1` was -0.309.
Still for that read-out and setting: as for `O=C1N(CCS(=O)(=O)c2ccccc2)c2ccccc2C[C@]12N=C(c1ccc(OCCCO)cc1)O[C@@H]2c1ccccc1`, the figure is -0.357.
`CC1=C([C@H](O)CCc2ccccc2)[C@H](CO)n2c(=O)n(-c3ccccc3)c(=O)n2C1`: the z-score was -0.906.
On the same count and under the same terms, the value for `O=C1O[C@H](Cc2ccccc2)[C@@H]2[C@H]3C=CCCC=C3CN2[C@H]1Cc1ccc(O)cc1` was -0.122; that for `CN(C)c1ccc(C(O)C2C=CC3C(=O)N(Cc4ccccc4)C(=O)C3N2n2cnnc2)cc1` (centres undefined) was -1.58; that for `COC(=O)[C@@]1(Cc2ccc(F)cc2)[C@H]2c3cc(C(=O)N(C)C)n(CCc4ccc(O)c(O)c4)c3C[C@H]2CN1C(=O)c1ccccc1` was 0.0787.
Regarding `CCCC[C@H]1C[C@@H]1[C@@H]1N(C(C)=O)[C@H](c2cccc(OC)c2)CC12CC2`, the z-score was 0.638.
On the same count and under the same terms, as for `CC(=O)OCC1C2CC[C@H]3C(OCc4ccc(F)cc4C(F)(F)F)OC[C@]4(C)[C@H]3C2=C(CN4C(=O)OC(C)(C)C)[C@H](C)C1COC(C)=O` (some centres undefined), the figure is 0.833.
